Compound activity deposited in PubChem BioAssay by National Center for Advancing Translational Sciences (NCATS).
Sampled rows, rich in hits. Any-hit rate of the full collection: about 0.5%.
RGS4 inhibitor: inhibitors of human regulator of G protein signaling 4; Potency, µM (highest dose often 114 µM), for inactives: at the highest dose activity change, negative = inhibition, most hits filed as inhibitors; Transcreener GDP fluorescence polarization, RGS4-accelerated GTP hydrolysis; 0.039% of 390,000 active; AID 504845; also: potency is read from the fitted curve at half-maximal effect; % is scaled to controls: 0 for no effect and ±100 for the full control effect; nearly all actives have a fitted effect of over 75% in size
Target sequence (P49798 whole entry, looked up): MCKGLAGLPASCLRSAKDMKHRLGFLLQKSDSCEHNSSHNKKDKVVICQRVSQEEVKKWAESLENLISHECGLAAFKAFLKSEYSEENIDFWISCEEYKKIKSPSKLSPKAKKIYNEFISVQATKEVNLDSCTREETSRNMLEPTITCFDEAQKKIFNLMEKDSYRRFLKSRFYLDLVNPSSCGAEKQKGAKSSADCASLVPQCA
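MLSMR compounds (23 nl, pin-transferred) preincubated 10 min at room temperature with a 500nM (2x) first reagent, then RGS4 at 900nM (2x) plus Transcreener GDP mix added; fluorescence polarization (620/688 nm) read before and after 90 min at 30 °C.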
A-T KAP1 phos: candidate therapy for ataxia-telangiectasia | F2112 A-T fibroblasts, KAP-1 phosphorylation AlphaLISA; neocarzinostatin DNA damage 30 min before lysis | Potency, µM (top dose mostly 57.5 µM), without a hit: at the top dose activation, most hits filed as activators | 0.19% of 320,000 active; also: potency is read from the fitted curve at half-maximal effect; % of control where 0% means no effect; nearly all actives have a fitted effect of over 45% in size
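ATM-like activity read as KAP-1 phosphorylation via AlphaLISA donor/acceptor antibody pairs after lysis and 6 hr at 25C. Cells were ATM-null patient fibroblasts (F2112, hTERT), dosed 60 min, then exposed to the DSB inducer NCS for 30 min.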
TRPV1 potentiator: human TRPV1 potentiation. Q8NER1. TRPV1-expressing cells, Fluo-8 calcium influx, capsaicin EC20 potentiation. potentiation, % at 8.33 µM. 0.02% of 320,000 active. AID 540277; in the data active = potentiation above about 80%; inconclusive = between about 30% and that limit; also: 0% is about no effect
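Fluo-8 calcium influx in TRPV1-expressing cells, kinetic read (ex 480/em 520 nm). Compound added and read 3 min for agonist activity, followed by capsaicin at EC20 final and 2 min further read for enhancement.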
TRPML1 inh: inhibitors of human TRPML1 channel | Q9GZU1 | TRPML1-inducible cells, Ca2+ dye fluorescence, FDSS; hits give low values; inhibition of EC80 agonist-evoked calcium signal | activity change, negative = inhibition, % (no concentration beside the values) | 0.02% of 390,000 active | AID 624415; in the data active = activity change below about -50%; inconclusive = between about -30% and that limit;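 also: stimulus is agonist 54-4 at its EC80 concentration; % is scaled to controls: 0 for no effect and ±100 for the full control effect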
Target sequence (Q9GZU1 whole entry, looked up): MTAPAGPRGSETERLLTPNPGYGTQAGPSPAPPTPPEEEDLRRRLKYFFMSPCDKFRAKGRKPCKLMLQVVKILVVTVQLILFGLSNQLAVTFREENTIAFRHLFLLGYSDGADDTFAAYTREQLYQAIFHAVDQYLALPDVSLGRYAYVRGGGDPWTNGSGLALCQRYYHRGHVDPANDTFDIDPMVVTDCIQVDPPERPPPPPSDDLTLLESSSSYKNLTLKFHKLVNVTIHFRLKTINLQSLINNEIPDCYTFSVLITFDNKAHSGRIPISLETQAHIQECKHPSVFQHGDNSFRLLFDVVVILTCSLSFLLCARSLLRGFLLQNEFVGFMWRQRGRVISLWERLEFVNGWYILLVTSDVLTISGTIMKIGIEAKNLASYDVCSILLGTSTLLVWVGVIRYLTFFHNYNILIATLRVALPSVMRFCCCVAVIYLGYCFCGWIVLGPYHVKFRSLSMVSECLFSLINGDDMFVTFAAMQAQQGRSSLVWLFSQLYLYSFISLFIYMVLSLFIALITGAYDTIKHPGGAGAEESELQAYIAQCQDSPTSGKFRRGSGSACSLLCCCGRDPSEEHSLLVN
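TRPML1-DL cells, Tet-induced overnight (~16 h, 37 °C) at 1,500 cells/well, were loaded with Ca8 no-wash dye plus quencher for 45-90 min at room temperature. Compounds were pinned during FDSS kinetic reading; agonist 54-4 at EC80 (4 uM final) then added.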
TRPV1 agonist: agonists of human vanilloid receptor 1 (TRPV1) | activation, % at 8.33 µM | TRPV1-expressing cells, Fluo-8 calcium influx, agonist mode | Q8NER1 | 0.19% of 320,000 active | AID 540275; in the data active = activation above about 80%; inconclusive = between about 30% and that limit; also: 0% is about no effect
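TRPV1-expressing cells were cultured overnight at 35.5C and loaded with Fluo-8 calcium dye for 40 to 90 min at room temperature. After a 10 s baseline, compound was added and calcium influx was read kinetically for 3 min (ex 480/em 520 nm).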
TRPML1 ag: human mucolipin-1 channel agonism. Q9GZU1. TRPML1-expressing cells, Ca2+ dye fluorescence, FDSS. activation, % (concentration not given with the values). 0.12% of 410,000 active. AID 624414; in the data active = activation above about 50%; inconclusive = mostly about 30% to 49%; also: 0% is about no effect
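TRPML1-DL cells, Tet-induced overnight (~16 h, 37 degrees C), loaded 45-90 min at room temperature with Ca8 no-wash calcium dye plus quencher. FDSS fluorescence: 10 s baseline, compound pin-transfer, 110 s agonist read, then EC80 54-4 (4uM final) and 110 s antagonist read.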
Starred values were filed as active, the others as inactive; ! = not active in a repeat; [ ] = remark or other dose. Unless noted, calls follow the shape of the dose curve; as a rule, active = well fitted curve in the direction sought with a large enough effect; inconclusive = small, poorly fitted or top-dose-only effect, or another doubt; inactive = no such curve, though single readings can be large; an effect the other way counts as inactive or inconclusive.

How did Oc1ccc(Nc2ccnc3cc(Cl)ccc23)cc1 do in these assays?
RGS4 inhibitor: -4.9%; A-T KAP1 phos: 39.8µM*; TRPV1 potentiator: -23.7; TRPML1 inh: 19.6; TRPV1 agonist: inconclusive; TRPML1 ag: 0.2

Results for CC1CCN(CCOc2ccc(C(=O)c3ccccc3)cc2)CC1 ?
RGS4 inhibitor: -36.8%; A-T KAP1 phos: 3.3%; TRPV1 potentiator: 81.5*; TRPML1 inh: -13.7; TRPV1 agonist: 1.5; TRPML1 ag: -0.2

What do the screens show for `Cc1cccc(C(=O)Nc2nnc(-c3ccc(C(C)(C)C)cc3)s2)c1`?
RGS4 inhibitor: 5.5%; A-T KAP1 phos: -5.7%; TRPV1 potentiator: 3.5; TRPML1 inh: 10.4; TRPV1 agonist: -1.0; TRPML1 ag: -0.8

What do the screens show for `CCOc1ccccc1NC(=O)CN(CCc1ccccc1)S(=O)(=O)c1ccc(C)cc1`?
RGS4 inhibitor: 12.8%; TRPML1 inh: 61.0; TRPML1 ag: 3.8

What do the screens show for `O=c1oc2ccccc2cc1-c1nc2c(s1)CCc1ccccc1-2`?
RGS4 inhibitor: inconclusive; A-T KAP1 phos: 25.7%; TRPV1 potentiator: -0.9; TRPML1 inh: -19.7; TRPV1 agonist: 0.8; TRPML1 ag: 6.8

How did O=C(C(NS(=O)(=O)c1cccs1)c1ccccc1)N1CCN(c2ccccc2)CC1 (stereo unspecified) do in these assays?
RGS4 inhibitor: -13.3%; A-T KAP1 phos: 6.6%; TRPML1 inh: 37.0; TRPML1 ag: 1.9

What do the screens show for `O=C(O)c1cccc(N2C(=O)c3cccc4c(Cl)ccc(c34)C2=O)c1`?
RGS4 inhibitor: -2.7%; A-T KAP1 phos: -2.5%; TRPV1 potentiator: 13.0; TRPML1 inh: -3.8; TRPV1 agonist: -3.4; TRPML1 ag: 0.0

Results for NC1(C(=O)O)CCc2cc(P(=O)(O)O)ccc21 (stereo unspecified) ?
RGS4 inhibitor: 37.7µM*

How did O=C(Nc1ccc(Cl)cc1)Nc1nc(-c2sccc2Br)cs1 do in these assays?
RGS4 inhibitor: -4.3%; A-T KAP1 phos: 11.6%; TRPV1 potentiator: 6.5; TRPML1 inh: -3.9; TRPV1 agonist: 1.9; TRPML1 ag: -0.5

How did Cn1c(N2CCOCC2)c(/C=N/OC(=O)c2ccc(F)cc2)c2ccccc21 do in these assays?
RGS4 inhibitor: -1.9%; A-T KAP1 phos: 35.5µM*; TRPV1 potentiator: -8.8; TRPML1 inh: -2.9; TRPV1 agonist: 1.1; TRPML1 ag: -0.4

What do the screens show for `CCOc1ccc(OCCOCCNCCOC)cc1`?
RGS4 inhibitor: -11.4%; A-T KAP1 phos: -5.0%; TRPV1 potentiator: 2.6; TRPML1 inh: -24.9; TRPV1 agonist: 1.8; TRPML1 ag: 59.8*

What do the screens show for `Cc1ccc([C@@H]2[C@@H]3C(=O)N(C)C(=O)[C@@H]3[C@]3(C)C(=O)N(Cc4ccccc4)CC(=O)N23)o1`?
RGS4 inhibitor: -34.1%; A-T KAP1 phos: 18.6%; TRPV1 potentiator: -4.7; TRPML1 inh: -0.1; TRPV1 agonist: -6.3; TRPML1 ag: -0.2

How did Cc1cc(O)c(C(C)C)cc1NC(=S)Nc1cc(C(C)C)c(O)cc1C do in these assays?
RGS4 inhibitor: inconclusive; TRPML1 inh: 0.2; TRPML1 ag: 3.7

How did NC(=S)NN=Cc1c[nH]c2nccnc12 do in these assays?
TRPML1 inh: 3.4; TRPML1 ag: -0.7

Results for Cc1cccc(N2C(=O)c3cccc4cccc(c34)C2=O)c1 ?
RGS4 inhibitor: -11.8%; A-T KAP1 phos: 13.4%; TRPV1 potentiator: 16.3; TRPV1 agonist: -5.7

Results for Cc1cc2nc(/C=C/c3nc4cc(C)c(C)cc4[nH]3)[nH]c2cc1C ?
RGS4 inhibitor: 0.2%; A-T KAP1 phos: 22.4µM*; TRPV1 potentiator: inconclusive; TRPML1 inh: 5.4; TRPV1 agonist: 5.7; TRPML1 ag: -0.2

What do the screens show for `COc1ccc(CC(=O)Nc2cccc3ccccc23)cc1OC`?
RGS4 inhibitor: -1.4%; A-T KAP1 phos: 0.5%; TRPV1 potentiator: -7.3; TRPML1 inh: 2.7; TRPV1 agonist: 89.0*; TRPML1 ag: -0.6

What do the screens show for `CC(C)OP(=O)(c1ccc(N(C)C)cc1)C(O)c1ccc(C(C)C)cc1` (stereo unspecified)?
RGS4 inhibitor: 13.1%; A-T KAP1 phos: -8.8%; TRPV1 potentiator: -15.0; TRPML1 inh: 12.7; TRPV1 agonist: 8.5; TRPML1 ag: 3.1

What do the screens show for `CSc1nc(N)c2ncn([C@@H]3O[C@H](COP(=O)(O)OP(=O)(O)OP(=O)(O)O)[C@@H](O)[C@H]3O)c2n1`?
RGS4 inhibitor: 11.9µM*!

What do the screens show for `O=C(O)Cc1c[nH]c2ccc(O)cc12`?
RGS4 inhibitor: 21.2µM*!; TRPML1 inh: 1.5; TRPML1 ag: -0.1

Results for O=c1oc2cc(O)ccc2cc1-c1nnc(Nc2ccccc2F)s1 ?
RGS4 inhibitor: -40.1%; TRPML1 inh: 2.7; TRPML1 ag: 70.8*

What do the screens show for `Cc1cc2c(NC(=O)Nc3ccc(C(F)(F)F)cc3)cccc2nn1`?
RGS4 inhibitor: inconclusive; A-T KAP1 phos: -2.0%; TRPV1 potentiator: -2.8; TRPML1 inh: 18.5; TRPV1 agonist: 81.9*; TRPML1 ag: 0.4

How did COc1ccc2[nH]cc(CC(=O)O)c2c1 do in these assays?
RGS4 inhibitor: 21.1%; A-T KAP1 phos: 34.6%; TRPV1 potentiator: 1.1; TRPV1 agonist: 0.1

How did O=C(NCC(c1cccnc1)N1CCN(c2ccccc2F)CC1)c1ccco1 (stereo unspecified) do in these assays?
RGS4 inhibitor: -17.3%; A-T KAP1 phos: 6.4%; TRPV1 potentiator: -0.8; TRPML1 inh: 32.7; TRPV1 agonist: 0.6; TRPML1 ag: -0.2

What do the screens show for `O=c1oc2ccc3ccccc3c2cc1-c1nnc(Nc2ccccc2F)s1`?
RGS4 inhibitor: -21.6%; TRPML1 inh: -0.3; TRPML1 ag: 0.5
